“And” between values parts separate entries of the source, which are not always exact repeats. Equal values may be shown once. Results filed as inconclusive are left out. The source made the active and inactive calls. Unless noted, the call rests on the fitted dose curve; in most records, active means well fitted curve in the direction sought with a large enough effect; inconclusive means small, poorly fitted or top-dose-only effect, or another doubt; inactive means no such curve, though single readings can be large; an effect the other way counts as inactive or inconclusive.
Assays:
[1] = Cell Viability - BJ (AID 421; calls by dose curve;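 further: potency means the concentration at half of the fitted maximal effect; cells exposed to compound for 40 hours at 37 °C before readout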); conditions: BJ fibroblast viability, qHTS
How it was run: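 Cytotoxicity in human BJ foreskin fibroblasts is scored as loss of cellular ATP after a 40-hour exposure, measured by luciferase luminescence. Controls are DMSO and 100 uM tamoxifen.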

[2] = Cell Viability - Jurkat (AID 426;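 active means dose-dependent loss of cell ATP signal giving a full or clear fitted curve, ranked by lower potency value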; further: potency means the concentration at half of the fitted maximal effect); conditions: qHTS
How it was run: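 Seed 5000 Jurkat E6-1 cells/well; add compound; incubate 40 hr at 37 °C; add CellTiter-Glo; wait 20 min at room temperature; read luminescence. Fit concentration-response with Hill equation for AC50.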

[3] = Cell Viability - Hek293 (AID 427;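 active means compounds whose dose-response curve shows a full or clear partial loss of cell viability, called from curve shape rather than a numeric limit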;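 further: potency means the concentration at half of the fitted maximal effect; cells exposed to compound for 40 hours at 37 °C before reading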); conditions: qHTS
How it was run: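 qHTS, human embryonic kidney (adenovirus-transformed) cells; 40 hr cpd, 37 °C; CellTiter-Glo ATP luminescence. Norm: DMSO = 0, 100 uM tamoxifen = 100% inhibition. Hill-fit AC50.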

[4] = Cell Viability - HepG2 (AID 433; calls by dose curve;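 further: potency means the concentration at half of the fitted maximal effect; potency for ATP loss meaning cytotoxicity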); conditions: qHTS
How it was run: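 Read-out is luciferase-based quantitation of cellular ATP as a measure of viable HepG2 cells after 40 h treatment at 37 °C. Signal decrease is scaled between DMSO-only and 100 uM tamoxifen controls, with AC50 fitted by the Hill equation.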

[5] = Cell Viability - MRC5 (AID 434; calls by dose curve;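 further: potency means the concentration at half of the fitted maximal effect; potency reflects cytotoxicity seen as loss of intracellular ATP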); conditions: MRC5 lung fibroblast viability, qHTS
How it was run: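 MRC5 normal human lung fibroblasts, 1500 cells/well, exposed to compound for 40 hr at 37 C. Cellular ATP was read by CellTiter-Glo luminescence; data normalized to DMSO and 100 uM tamoxifen, with AC50 from Hill fits.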

[6] = Cell Viability - SK-N-SH (AID 435; calls by dose curve;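 further: potency means the concentration at half of the fitted maximal effect; compound exposure lasted 40 h at 37 °C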); conditions: SK-N-SH neuroblastoma cell viability qHTS
How it was run: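 Luminescent ATP signal served as the viability read-out after 40 hours of compound treatment of human neuroblastoma SK-N-SH cells. Concentration-response data, scaled between DMSO and 100 uM tamoxifen, gave AC50 values by standard Hill modeling.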

[7] = Cell Viability - N2a (AID 540); conditions: N2a mouse neuroblastoma cell viability; series mostly up to 92.2 µM;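 further: plate controls were DMSO alone for no effect and tamoxifen control for full effect; nearly all actives have a fitted effect of over 45% in size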
How it was run: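 First, 1500 N2a cells per well incubate 5 hr at 37 °C; next, compounds are added and incubated 40 hr at 37 °C; finally CellTiter-Glo is added and luminescence read after 20 min, with AC50 derived by Hill modeling.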

[8] = Cell Viability - NIH 3T3 (AID 541); conditions: NIH 3T3 cell viability, qHTS; series mostly up to 92.2 µM;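 further: plate controls were DMSO alone for no effect and tamoxifen positive control for full effect; nearly all actives have a fitted effect of over 25% in size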
How it was run: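 AC50 values reflect concentration-dependent loss of intracellular ATP in NIH 3T3 cells after 40 hr treatment in complete culture medium, quantified by luciferase-based luminescence.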

[9] = Cell Viability - HUV-EC-C (AID 542); conditions: HUV-EC-C endothelial cell viability, qHTS; series mostly up to 92.2 µM; further: on the % scale 0 is the no-effect control and ±100 the full control effect; nearly all actives have a fitted effect of over 35% in size
How it was run: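 Decrease in cellular ATP, quantified by luciferase luminescence, reflects toxicity in normal human vascular endothelial HUV-EC-C cells given compound for 40 hr in complete culture medium. Values are AC50s from concentration-response curves.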

[10] = Cell Viability - H-4-II-E (AID 543); conditions: H-4-II-E rat hepatoma viability; series mostly up to 92.2 µM; further: on the % scale 0 is the no-effect control and ±100 the full control effect; nearly all actives have a fitted effect of over 35% in size
How it was run: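 Here, cytotoxicity is measured in the rat hepatoma line H-4-II-E as loss of intracellular ATP after 40 hr compound treatment, detected by luciferase luminescence.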

[11] = Cell Viability - SH-SY5Y (AID 544); conditions: SH-SY5Y neuroblastoma cell viability; series mostly up to 92.2 µM;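 further: 0% = DMSO alone and -100% = 100 µM tamoxifen; nearly all actives have a fitted effect of over 55% in size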
How it was run: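 Cytotoxicity is scored as a concentration-dependent fall in intracellular ATP in human SH-SY5Y cells treated 40 hr in complete culture medium. Potency is expressed as AC50 from a Hill equation fit.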

[12] = Cell Viability - Renal Proximal Tubule (AID 545); conditions: renal proximal tubule cells viability, primary cells of rat origin; series mostly up to 91.7 µM;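 further: 0% = DMSO only and -100% = 100 µM tamoxifen; nearly all actives have a fitted effect of over 40% in size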
How it was run: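 Luminescent ATP signal (CellTiter-Glo) served as the viability read-out after 40 hr compound exposure of freshly isolated rat proximal tubule cells at 37 °C. Concentration-dependent ATP loss was fitted with the Hill equation to give AC50.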

[13] = Cell Viability - Mesenchymal (AID 546); conditions: mesenchymal cells viability, qHTS; series mostly up to 91.7 µM;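 further: cells exposed to compound for 40 hours before reading; 0% = DMSO only and -100% = 100 µM tamoxifen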
How it was run: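 Human kidney mesenchymal cells from normal renal glomeruli, 1000 cells/well, rested 5 hr at 37 °C, then treated 40 hr at 37 °C in complete medium. Cellular ATP read by CellTiter-Glo luminescence; AC50 from Hill-equation fits.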

[14] = qHTS Assay for Identification of Small Molecule Inducers of Hypoxia Response (AID 2120; active means well fitted curve in the direction sought with a large enough effect in the signal ratio, with a control signal flat, not every such curve was filed as active; the % refers to the signal ratio; further: 0% is about no effect); conditions: hypoxia response reporter cells, beta-lactamase ratio readout; series mostly up to 104 µM
How it was run: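 Induction of beta-lactamase reporter activity was measured in CellSensor HRE-bla ME-180 cells after 17 h compound treatment at 37 degrees C, using CCF4 substrate and the 460nm/530nm emission ratio to derive AC50 values.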

[15] = molecular target: DNA dC->dU-editing enzyme APOBEC-3G (Homo sapiens) (UniProt Q9HC16); test: qHTS for inhibitors of Vif-A3G interactions: Validation (AID 588379); conditions: Vif-A3G protein interaction assay; series mostly up to 46.1 µM; further: 0% is about no effect
How it was run: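 HeLa cells stably expressing Vif and A3G-eYFP, 700 cells/well, incubated overnight at 37 deg C, then exposed to compound overnight at 37 deg C. Inhibition of Vif-mediated degradation read as increased yellow fluorescence (Ex 488/Em 500-530) by laser-scanning cytometry.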

[16] = molecular target: Glucocorticoid receptor (Homo sapiens) (UniProt P04150); test: qHTS assay for small molecule agonists of glucocorticoid receptor signaling (AID 588532; active means well fitted curve in the direction sought with a large enough effect in the signal ratio, with a control signal flat; the % refers to the signal ratio;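 further: 100% = dexamethasone at 0.1 µM and 0% = DMSO only wells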); conditions: HeLa MMTV-bla, beta-lactamase ratio, agonist, 18 h; hits give high values; percent of dexamethasone control, DMSO zero
How it was run: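 HeLa GRE-bla reporter cells; 18 h compound exposure at 37 C; 2 h CCF4 loading at room temperature; fluorescence at 460 and 530 nm; EC50 by Hill equation.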

[17] = molecular target: Glucocorticoid receptor (Homo sapiens) (UniProt P04150); test: qHTS assay for small molecule antagonists of glucocorticoid receptor signaling (AID 588533; active means well fitted inhibition curve with a large enough effect in the signal ratio, with a control signal flat, not every such curve was filed as active; the % refers to the signal ratio;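 further: cells stimulated with 2 nM dexamethasone as agonist; on the % scale 0 is the no-effect control and ±100 the full control effect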); conditions: HeLa MMTV-bla, GRE beta-lactamase ratio, antagonist mode, 18 h; series mostly up to 76.8 µM
How it was run: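 Antagonist-mode qHTS: compound titrations added to GRE-bla HeLa cells, then dexamethasone 2 nM final; 18 h, 37 C. CCF4 FRET fluorescence normalized to dexamethasone and DMSO; IC50 from Hill fit.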

[18] = molecular target: Peroxisome proliferator-activated receptor gamma (Homo sapiens) (UniProt P37231); test: qHTS assay for small molecule agonists of peroxisome proliferator-activated receptor gamma signaling (AID 588536; active means well fitted curve in the direction sought with a large enough effect in the signal ratio, with a control signal flat, not every such curve was filed as active; the % refers to the signal ratio;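 further: 0% = DMSO basal wells and 100% = rosiglitazone at 2 µM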); conditions: HEK293 PPARg-UAS-bla, beta-lactamase ratio, 16 h, percent of rosiglitazone response, DMSO as zero; series mostly up to 76.7 µM
How it was run: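 Test agents, titrated, stimulated HEK293 UAS-bla cells overnight (16 h, 37 C). Substrate CCF4 was then added for two hours at room temperature before fluorescence reading.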

7G8 = test: qHTS profiling for inhibitors of Plasmodium falciparum proliferation (AID 504749);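 further: 0% = DMSO vehicle and full inhibition = artemisinin control; nearly all actives have a fitted effect of over 60% in size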; conditions: P. falciparum in erythrocytes, SYBR Green DNA, 72 h; series mostly up to 12.8 µM
How it was run: (§1)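 Readout was DNA-dye fluorescence from lysed cultures, ex 485/em 535 nm. Parasitized red cells had grown 72 h with compound; data scaled between 0.29 uM artemisinin and DMSO wells and corrected using vehicle-only plates.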

DIV17 = test: as above; conditions: P. falciparum in erythrocytes, SYBR Green DNA, 72 h; series mostly up to 12.8 µM
How it was run: as §1

Chain of DNA dC->dU-editing enzyme APOBEC-3G (Homo sapiens) (Q9HC16 whole entry, looked up): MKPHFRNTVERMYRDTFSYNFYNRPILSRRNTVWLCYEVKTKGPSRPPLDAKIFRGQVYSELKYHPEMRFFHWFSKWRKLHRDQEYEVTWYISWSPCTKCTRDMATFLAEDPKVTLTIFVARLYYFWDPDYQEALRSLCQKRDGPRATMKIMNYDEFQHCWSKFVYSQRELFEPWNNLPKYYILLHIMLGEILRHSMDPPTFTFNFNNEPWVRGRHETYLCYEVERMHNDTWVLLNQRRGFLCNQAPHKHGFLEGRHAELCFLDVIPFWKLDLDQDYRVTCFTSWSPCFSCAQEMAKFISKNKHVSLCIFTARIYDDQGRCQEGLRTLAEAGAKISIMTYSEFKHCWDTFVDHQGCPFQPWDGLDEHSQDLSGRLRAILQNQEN
Chain of Peroxisome proliferator-activated receptor gamma (Homo sapiens) (P37231 whole entry, looked up): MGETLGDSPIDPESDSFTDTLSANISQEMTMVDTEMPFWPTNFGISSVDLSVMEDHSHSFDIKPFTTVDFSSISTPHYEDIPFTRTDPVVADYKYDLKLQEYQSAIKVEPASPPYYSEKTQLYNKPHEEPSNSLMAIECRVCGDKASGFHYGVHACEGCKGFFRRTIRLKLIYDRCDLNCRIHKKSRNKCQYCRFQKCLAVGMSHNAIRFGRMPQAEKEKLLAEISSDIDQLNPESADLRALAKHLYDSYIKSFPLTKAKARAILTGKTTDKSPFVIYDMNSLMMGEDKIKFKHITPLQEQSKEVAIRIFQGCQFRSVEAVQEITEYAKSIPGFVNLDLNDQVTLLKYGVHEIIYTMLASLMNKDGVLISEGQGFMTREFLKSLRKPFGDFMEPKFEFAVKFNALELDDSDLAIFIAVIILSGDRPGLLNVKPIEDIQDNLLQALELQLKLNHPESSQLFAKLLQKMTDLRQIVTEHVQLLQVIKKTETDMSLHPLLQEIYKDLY
Chain of Glucocorticoid receptor (Homo sapiens) (P04150 whole entry, looked up): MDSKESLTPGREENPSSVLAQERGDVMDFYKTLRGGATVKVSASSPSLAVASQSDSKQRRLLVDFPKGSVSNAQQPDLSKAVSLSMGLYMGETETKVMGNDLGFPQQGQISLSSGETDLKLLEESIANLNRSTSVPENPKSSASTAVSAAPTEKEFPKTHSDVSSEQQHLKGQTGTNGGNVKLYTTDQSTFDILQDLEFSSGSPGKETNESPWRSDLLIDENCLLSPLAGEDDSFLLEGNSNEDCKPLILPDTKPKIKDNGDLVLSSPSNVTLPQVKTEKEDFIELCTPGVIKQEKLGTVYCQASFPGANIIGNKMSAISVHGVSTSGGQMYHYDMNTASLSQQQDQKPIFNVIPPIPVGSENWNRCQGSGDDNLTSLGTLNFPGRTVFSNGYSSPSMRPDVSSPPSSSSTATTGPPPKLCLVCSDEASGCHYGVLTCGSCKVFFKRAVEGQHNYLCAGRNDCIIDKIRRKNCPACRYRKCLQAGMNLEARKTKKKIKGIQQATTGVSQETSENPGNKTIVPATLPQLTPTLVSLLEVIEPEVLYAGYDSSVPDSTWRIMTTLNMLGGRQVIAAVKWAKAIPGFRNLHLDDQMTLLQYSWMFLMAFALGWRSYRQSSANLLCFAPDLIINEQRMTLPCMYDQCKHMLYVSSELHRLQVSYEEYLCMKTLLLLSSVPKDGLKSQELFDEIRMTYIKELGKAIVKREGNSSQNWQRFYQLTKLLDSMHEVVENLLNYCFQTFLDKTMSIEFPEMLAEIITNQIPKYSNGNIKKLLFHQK

C=CC(C)(O)CCC=C(C)C (configuration not stated)
inactive: Potency [1] > 92 µM | Potency [2] > 92 µM | Potency [3] > 92 µM | Potency [4] > 92 µM | Potency [5] > 92 µM | Potency [6] > 92 µM | outcome [7] | outcome [8] | outcome [9] | outcome [10] | outcome [11] | outcome [12] | Potency [13] | outcome [14] | outcome [15] | activation [16] -2.85% and -11.4% | outcome [17] | outcome [18]

O=C(/C=C/c1ccc(O)c(O)c1)OC(Cc1ccc(O)c(O)c1)C(=O)O (configuration not stated)
inactive: outcome [15]

COS(C)(=O)=O
inactive: Potency [1] > 92 µM | Potency [2] > 92 µM | Potency [3] > 92 µM | Potency [4] > 92 µM | Potency [5] > 92 µM | Potency [6] > 92 µM | outcome [7] | outcome [8] | outcome [9] | outcome [10] | outcome [11] | outcome [12] | Potency [13] | outcome [14] | activation [16] -1.66% | outcome [17] | outcome [18]

C[N+](C)(C)CC(O)CC(=O)O (configuration not stated)
inactive: Potency (7G8)

O=C(Cc1cccs1)NC1C(=O)N2C(C(=O)[O-])=C(C[n+]3ccccc3)CSC12 (configuration not stated)
inactive: Potency (7G8) | Potency (DIV17)

CC(C)N1CCN(c2ccc(OC[C@@H]3CO[C@@](Cn4cncn4)(c4ccc(Cl)cc4Cl)O3)cc2)CC1
inactive: Potency (DIV17)

C=C(C)[C@H]1CC=C(C)C(=O)C1
inactive: Potency [1] > 92 µM | Potency [2] > 92 µM | Potency [3] > 92 µM | Potency [4] > 92 µM | Potency [5] > 92 µM | Potency [6] > 92 µM | outcome [7] | outcome [8] | outcome [9] | outcome [10] | outcome [11] | outcome [12] | Potency [13] | outcome [14] | outcome [15] | activation [16] -5.14% and -7.53% | outcome [17] | outcome [18]

C[C@@H]1CCC[C@H](C)N1NC(=O)c1ccc(Cl)c(S(N)(=O)=O)c1
inactive: Potency (7G8) | Potency (DIV17)

CN1[C@@H]2CC[C@H]1CC(OC(=O)[C@@H](O)c1ccccc1)C2 (some centres not stated)
inactive: Potency (7G8) | Potency (DIV17)
